Experimental data published in paper PMC4336329 (PLoS ONE, 2015).
In all, about 310,000 compounds went through this assay and about 14,000 (4.5%) showed an effect of 50% or more. Effects have a minus sign here. What follows is part of a selection rich in strong results, with near analogues and random picks from the rest.

Target: human ether-à-go-go-related gene (hERG) potassium channel (human, UniProt Q12809)
Test: primary screen, population patch clamp on CHO cells stably expressing hERG; higher = less effect of the substance
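Note: peak tail current of the secondary pulse compared with the same well before compound.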

Chain of human ether-à-go-go-related gene (hERG) potassium channel (Q12809 whole entry, looked up): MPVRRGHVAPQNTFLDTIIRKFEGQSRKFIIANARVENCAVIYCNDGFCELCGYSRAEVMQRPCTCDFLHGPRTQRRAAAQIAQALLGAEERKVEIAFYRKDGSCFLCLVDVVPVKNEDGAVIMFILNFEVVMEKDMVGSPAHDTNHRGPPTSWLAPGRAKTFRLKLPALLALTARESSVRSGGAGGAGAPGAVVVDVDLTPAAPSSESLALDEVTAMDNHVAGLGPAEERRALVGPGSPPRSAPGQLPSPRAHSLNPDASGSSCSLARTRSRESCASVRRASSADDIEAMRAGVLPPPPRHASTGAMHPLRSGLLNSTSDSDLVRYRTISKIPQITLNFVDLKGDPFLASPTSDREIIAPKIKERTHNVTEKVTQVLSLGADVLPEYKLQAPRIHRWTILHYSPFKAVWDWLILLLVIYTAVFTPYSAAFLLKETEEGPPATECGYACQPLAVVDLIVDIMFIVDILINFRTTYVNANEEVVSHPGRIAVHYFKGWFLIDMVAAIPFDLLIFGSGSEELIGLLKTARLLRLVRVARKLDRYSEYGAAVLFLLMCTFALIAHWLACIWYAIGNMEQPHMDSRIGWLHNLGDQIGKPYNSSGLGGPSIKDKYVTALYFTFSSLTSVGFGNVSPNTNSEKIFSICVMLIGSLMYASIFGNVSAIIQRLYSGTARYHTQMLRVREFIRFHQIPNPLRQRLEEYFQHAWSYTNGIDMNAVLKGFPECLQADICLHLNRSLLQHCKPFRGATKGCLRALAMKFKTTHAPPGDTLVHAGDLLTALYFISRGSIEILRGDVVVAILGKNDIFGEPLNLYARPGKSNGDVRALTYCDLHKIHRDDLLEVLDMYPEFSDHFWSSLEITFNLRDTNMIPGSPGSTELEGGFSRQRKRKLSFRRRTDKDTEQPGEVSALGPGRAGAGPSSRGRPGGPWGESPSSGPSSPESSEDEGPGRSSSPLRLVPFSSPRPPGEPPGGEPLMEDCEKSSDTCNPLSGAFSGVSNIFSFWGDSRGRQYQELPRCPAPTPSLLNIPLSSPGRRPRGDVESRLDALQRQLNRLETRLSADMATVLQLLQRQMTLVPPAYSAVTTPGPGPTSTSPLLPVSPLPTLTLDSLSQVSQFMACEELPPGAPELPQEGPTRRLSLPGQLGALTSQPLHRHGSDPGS

Structure (SMILES)	hERG current change (%, negative = inhibition) at 10uM
Cl.Oc1cccc(Nc2c3ccccc3nc3ccccc23)c1	-17.6%
CCCSc1cc(N2CCCC2)nc(-c2ccccc2)n1	15.5%
O=C(NC1CCCCC1)c1ccc(CNc2ccccc2)o1	-9.19%
Cc1cccc(C(=O)Nc2ccccc2SCC2CSc3nc4ccccc4c(=O)n32)c1 (stereo not drawn)	-80.4%
CCc1ccc(NC(=O)C2CCN(C(=O)[C@@H]3Cc4ccccc4CN3)CC2)cc1	-59.5%
COc1ccc(NC(=O)Cn2nnc(C(=O)NCc3ccc4c(c3)OCO4)c2N)cc1	18.4%
CCOC(=O)C1CCN(C(=S)NC2CCCC2)CC1	0.997%
COC(=O)C1=C(C)Nc2nnnn2C1c1ccccc1Cl (stereo not drawn)	-2.51%
CCn1cc(C(=O)NCC2CCCO2)c(=O)c2cc(S(=O)(=O)N3CCCCC3)ccc21 (stereo not drawn)	-34%
COc1ccc(CN2CC(C(=O)NCCCOC(C)C)CC2=O)cc1 (stereo not drawn)	0.406%
CCCCCCCNC(=O)C1(CC2CC(c3ccc(Cl)cc3)=NO2)CCN(C(=O)C2(C)CC2)CC1 (stereo not drawn)	-55.8%
O=C(c1cc(COc2ccccc2)on1)N1CCCC(OCc2cccnc2)C1 (stereo not drawn)	-16.6%
O=C(NC1CCSc2ccccc21)c1cc([N+](=O)[O-])ccc1N1CCOCC1 (stereo not drawn)	-57.8%
COCCn1cnc2c(c1=O)c1nc3ccccc3nc1n2/N=C/c1ccco1	-7.29%
Cl.O=C(NN1CCN(Cc2ccccc2Cl)CC1)c1ccc(Cl)cc1	-10.6%
COC(=O)c1sccc1NC(=O)CC1C(=O)NCCN1C(=O)c1ccc(N(C)C)cc1 (stereo not drawn)	7.57%
O=C(c1cc(O)c(O)c([N+](=O)[O-])c1)c1ccccc1F	2.56%
CCN(CC)S(=O)(=O)c1ccc2c(c1)CC(C(=O)N1CCCC1)N2C(C)=O (stereo not drawn)	1.51%
O=c1[nH]n(-c2ccc([N+](=O)[O-])cc2)c(=O)c2ccccc12	5.47%
N#Cc1ccc(Cn2ccnc2C(=O)Nc2ccccc2)cc1	-87%
Cc1cccc(NS(=O)(=O)c2cccc(C(=O)N3CCCC3)c2)c1	4.7%

Structure (SMILES)	hERG current change (%, negative = inhibition) at 10uM
O=C(/C=C/c1ccc(NC(=O)c2ccccc2-c2ccccc2C(=O)O)cc1)c1ccccc1	25.7%
Cc1cc(-c2ccccc2)cc(-c2ccccc2)[n+]1CCc1ccccc1.[O-][Cl+3]([O-])([O-])[O-]	-76.5%
Nc1nnnn1CC(=O)N/N=C/C=C/c1ccccc1	16.1%
Cc1ccc(N(CC(=O)N2CCCCC2)S(=O)(=O)c2ccc(C)cc2)cc1	-20.9%
CCc1ccc(CN(C)CCc2ccccn2)cc1	-62.6%
O=C(/C=C/c1cccc(F)c1)N1CCN(c2ncccn2)CC1	7.29%
Cc1[nH]c2ccccc2c1C(=O)NS(=O)(=O)Nc1ccccc1	9.15%
COc1ccc(N2CCN(C(=O)Cc3ccc(C)cc3)CC2)cc1	-6.07%
CCc1c(C)sc(NC(=O)OC)c1C(=O)N1CCCCC1	-4.94%
CO/N=C/CC(=O)Nc1ccc(F)cc1F	13.3%
Cc1ccc(C(=O)NCCNC(=O)COc2ccccc2Cl)cn1	6.95%
CCC(C)C1(CC)C(=O)NC(=O)N=C1N (stereo not drawn)	36.1%
Cc1ccc(OCC(=O)NC(C)c2ccc(Cl)c(Cl)c2)c([N+](=O)[O-])n1 (stereo not drawn)	-21.4%
COc1ccc(CN(C)C(=O)c2cccc(C(=O)N(C)Cc3ccc(OC)cc3)c2)cc1	-65.6%
O=C(CSc1nc2cc(Cl)ccc2s1)N1CCN(C(=O)c2ccco2)CC1	-71.6%
Cc1ccccc1CC1(CO)CCCN(C(=O)c2cc(-c3ccccc3)no2)C1 (stereo not drawn)	2.91%
Cc1ccc(OCCOc2ccc(Br)cc2)c([N+](=O)[O-])n1	-6.68%
COc1ccc(Oc2c(C)oc3c(CN(C)C)c(O)ccc3c2=O)cc1	-1.88%
COc1cccc(CNC(=O)CCC2CCCN(Cc3ccc4c(c3)CCO4)C2)c1 (stereo not drawn)	-33.6%
Cc1csc2ncnc(NCCc3ccccn3)c12	-22.4%
CCOC(=O)C1CCCN(Cc2nc(N)nc(Nc3ccccc3OC)n2)C1 (stereo not drawn)	-70.8%
